Data from PubChem BioAssay AID1851 (National Center for Advancing Translational Sciences (NCATS), 2009).
Where “and” joins values, the source holds several entries; their conditions need not be identical. Identical values can stand only once. Hit rate of the full screen: of about 16,000 compounds, about 5,700 (36%) were called active. Roughly 24% stayed inconclusive and do not appear here. The list shows a part of the results. Unmarked numbers belong to inactive results. The call rests on the fitted dose curve; in most records, active means well fitted curve in the direction sought with a large enough effect; inconclusive means small, poorly fitted or top-dose-only effect, or effect the other way; inactive means no such curve, though single readings can be large or run the other way.
On the % scale 0 is the no-effect control and ±100 the full control effect.

The compounds below were run against Cytochrome P450 1A2 (Homo sapiens) (UniProt P05177) (assay: Cytochrome panel assay with activity outcomes). Conditions: recombinant CYP, pro-luciferin dealkylation, luminescence, p450-cyp1a2; series mostly up to 57.1 µM.
Chain of Cytochrome P450 1A2 (Homo sapiens) (P05177 whole entry, looked up): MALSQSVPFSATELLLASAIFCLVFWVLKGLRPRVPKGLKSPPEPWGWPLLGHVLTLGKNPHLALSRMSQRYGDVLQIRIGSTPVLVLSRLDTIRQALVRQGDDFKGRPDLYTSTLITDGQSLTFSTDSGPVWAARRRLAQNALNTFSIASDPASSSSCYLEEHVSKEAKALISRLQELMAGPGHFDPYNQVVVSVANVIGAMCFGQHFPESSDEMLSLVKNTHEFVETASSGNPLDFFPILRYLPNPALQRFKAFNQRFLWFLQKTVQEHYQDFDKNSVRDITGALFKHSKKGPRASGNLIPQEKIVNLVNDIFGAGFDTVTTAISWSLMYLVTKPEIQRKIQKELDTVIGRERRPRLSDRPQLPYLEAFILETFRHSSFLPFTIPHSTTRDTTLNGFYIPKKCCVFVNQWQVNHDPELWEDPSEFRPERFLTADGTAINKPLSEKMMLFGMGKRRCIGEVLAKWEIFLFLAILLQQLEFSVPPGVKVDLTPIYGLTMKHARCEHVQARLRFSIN
In the case of `Cn1cccc1CNCCc1ccccc1`, the AC50 is reported as “inactive”.
With `OC(c1ccccc1)(c1ccccc1)C1CCNCC1` the AC50 was “inactive”.
`Fc1ccccc1CCNCc1cccc(Cl)c1Cl` was tested, and the AC50 was 5.62 µM (active).
In the case of `N#CC(C#N)=Cc1cc(O)c(O)c(O)c1`, the AC50 is reported as “inactive”.
`c1cncc(CNc2cc(-c3ccc4c(c3)OCO4)ncn2)c1` was tested, and the AC50 was 0.251 µM (active).
In the case of `O=C(Oc1ccccc1)N1CCC2(CCN(Cc3nccs3)CC2)CC1`, the AC50 is reported as “inactive”.
With `CN1C(=O)c2ccccc2Sc2ccc(C(=O)N3CCC4(CC3)OCCO4)cc21` the AC50 was “inactive”.
With `COc1cc(/C=N/NC(=O)CN2CC(c3ccccc3)CC2=O)ccc1OC(=O)N(C)C` (stereo unspecified) the AC50 was “inactive”.
With `Cn1c(O)c(C(c2ccccn2)c2c(O)n(C)c(=S)n(C)c2=O)c(=O)n(C)c1=S` the AC50 was “inactive”.
`N=C(N)n1cc(/C=N\N=C(N)N)cn1` was tested, and the activity, negative = inhibition was 7.8% [at 2.29 µM].
For `NCC#Cc1ccccc1`, the AC50 was 3.16 µM (active).
For `CCOC(=O)C1Cc2c([nH]c3ccccc23)CN1` (stereo unspecified), the AC50 was 5.01 µM (active).
`CNCC/C=C\c1cccnc1` was tested, and the AC50 was “inactive”.
In the case of `CC(C)C(=O)Nc1ccc([N+](=O)[O-])c(C(F)(F)F)c1`, the AC50 is reported as 0.316 µM (active).
For `N[C@@H](Cc1cc(Br)c(O)c(Br)c1)C(=O)O`, the activity, negative = inhibition was -2.84% [at 11.4 µM].
For `NCCCP(=O)(O)O`, the AC50 was “inactive”.
`CN1C2C=C3C(C#N)=C(N)C(C#N)(C#N)[C@H](c4c(F)cccc4F)[C@H]3C1CC2` (stereo partly specified) was tested, and the AC50 was “inactive”.
For `CC[C@]1([C@H]2O[C@@H]([C@@H]3O[C@](O)(CO)[C@@H](C)C[C@H]3C)C[C@H]2C)CC[C@@H]([C@]2(C)CC[C@@]3(C[C@@H](O)[C@@H](C)[C@@H]([C@H](C)[C@H](OC)[C@H](C)C(=O)O)O3)O2)O1`, the AC50 was “inactive”.
For `CCN1CCN(S(=O)(=O)c2ccc(Cl)nc2)CC1`, the AC50 was “inactive”.
For `CCN(CC)C(=O)N[C@@H]1C[C@H]2c3cccc4[nH]cc(c34)C[C@@H]2N(C)C1`, the AC50 was “inactive”.
`NCCc1ccc(S(=O)(=O)O)cc1[N+](=O)[O-]` was tested, and the activity, negative = inhibition was -6.66% [at 11.4 µM].
`COC(=O)[C@H]1C(=O)c2ccccc2O[C@@](C(=O)OC)(c2ccccc2)[C@@H]1c1ccccc1` showed an activity, negative = inhibition of 6.39% [at 11.4 µM].
Work on `COc1cc2c(cc1OC)[C@@]13CCN4CC5=CCO[C@H](CC(=O)O)[C@@H]([C@H]1N2)[C@H]5C[C@H]43` yielded an activity, negative = inhibition of -21.3% [at 11.4 µM].
With `CC(C)C(=O)CP(=O)(O)O` the activity, negative = inhibition was -6.25% [at 11.4 µM].
`CCC1(CCSC(=N)N)C(=O)NC(=O)NC1=O` was tested, and the activity, negative = inhibition was -10.9% [at 2.29 µM].
For `COc1ccc(C2SCC(=O)Nc3c2c(C)nn3C2CCOC(C)(C)C2)cc1` (stereo unspecified), the AC50 was “inactive”.
In the case of `CCCc1nc2ccccc2c(=O)n1-c1ccc(OC)cc1`, the AC50 is reported as 12.6 µM (active).
In the case of `CN(C)C=C1C(=O)N(C2CCCCC2)C(=O)N(C2CCCCC2)C1=O`, the AC50 is reported as “inactive”.
In the case of `COC1(CS(=O)c2ccccc2)CCN(CCc2c[nH]c3ccc(F)cc23)CC1` (stereo unspecified), the AC50 is reported as “inactive”.
For `C[C@H](Br)CN(C[C@H](C)Br)c1ccc2c(c1)Cc1ccccc1-2`, the AC50 was 3.16 µM (active).
`C[C@@]12CC(=O)[C@H]3[C@@H](CCC4=CC(=O)CC[C@]43C)[C@H]1CCC2=O` was tested, and the AC50 was “inactive”.
For `CS(=N)(=O)CC[C@@H](N)C(=O)O` (stereo partly specified), the AC50 was “inactive”.
Compound `COC(=O)[C@H]1[C@@H](c2ccccc2)[C@@]2(c3ccccc3)Oc3ccccc3[C@@]1(O)[C@@H]2O` has an activity, negative = inhibition of 4.61% [at 11.4 µM].
For `CCOc1ccc2c(c1)C(C)=CC(C)(C)N2`, the AC50 was 5.01 µM (active).
With `C[N+](C)(C)[C@H](Cc1c[nH]c(=S)[nH]1)C(=O)O` the activity, negative = inhibition was -18.9% [at 11.4 µM].
In the case of `O=C(O)CS(=O)(=O)C(c1ccccc1)c1ccccc1`, the activity, negative = inhibition is reported as -15.7% [at 2.29 µM].
In the case of `CC(C)(C)CC(=O)NC(=S)Nc1ccccc1C(F)(F)F`, the AC50 is reported as 11.2 µM (active).
`C[C@H](N)[C@H](O)c1ccc(O)c(O)c1` was tested, and the AC50 was “inactive”.
With `CC[C@]1(c2cccc(O)c2)CCCCN(C)C1` the AC50 was “inactive”.
In the case of `COc1ccc2[nH]cc(CCN(C)C)c2c1`, the AC50 is reported as 15.8 µM (active).
`Cn1cnc(CCN)c1` was tested, and the AC50 was “inactive”.
With `c1ccc2c(c1)OC[C@@H](C1=NCCN1)O2` the AC50 was “inactive”.
For `c1cc2cc(c1)C[n+]1ccc(c3ccccc31)NCc1ccc(cc1)CNc1cc[n+](c3ccccc13)C2`, the AC50 was “inactive”.
`O=C1CN=C(c2cccs2)c2c(sc3c2CCCC3)N1` was tested, and the AC50 was 15.8 µM (active).
For `OC1(c2ccc(F)cc2)CCNC1` (stereo unspecified), the AC50 was “inactive”.
With `c1ccc([C@H]2CNCc3ccccc32)cc1` the AC50 was “inactive”.
With `N#Cc1ccc(CN2CCC3(CC2)CCN(C(=O)Oc2ccccc2)CC3)cc1` the AC50 was “inactive”.
For `CC(C)N[C@@H](C)Cc1ccc(I)cc1`, the AC50 was 10 µM (active).
`COc1cc2c3cc1Oc1cc(ccc1O)C[C@@H]1c4c(cc(OC)c(O)c4Oc4cccc(c4)C[C@H]3N(C)CC2)CC[N+]1(C)C` was tested, and the activity, negative = inhibition was -8.38% [at 25.6 µM].
`CCN1C[C@@]2(COC)[C@H]3[C@@H](OC)[C@H]4C1[C@@]3([C@H](OC)C[C@@H]2O)[C@H]1C[C@@]2(O)[C@@H](OC(=O)c3ccccc3)[C@@H]1[C@@]4(OC(C)=O)[C@H](O)[C@@H]2OC` was tested, and the activity, negative = inhibition was -4.7% [at 25.6 µM].
For `OC(Cn1c2ccccc2c2ccccc21)C[n+]1ccccc1` (stereo unspecified), the AC50 was 3.16 µM (active).
For `CC(C)(C)C(=O)CP(=O)(O)O`, the activity, negative = inhibition was -9.4% [at 11.4 µM].
In the case of `C=C(CC1(C(C)NP(=O)(c2ccccc2)c2ccccc2)CC1)c1ccccc1` (stereo unspecified), the AC50 is reported as 15.8 µM (active).
With `CC(=NCCN1CCOCC1)c1c(O)n(Cc2ccccc2)c(=O)[nH]c1=O` the AC50 was “inactive”.
For `O=[As](O)(O)c1ccc(N=Nc2ccc([As](=O)(O)O)cc2)cc1`, the activity, negative = inhibition was -13.9% [at 11.4 µM].
For `Oc1ccc([C@H](O)[C@@H]2CCCCN2)cc1O`, the activity, negative = inhibition was -3.47% [at 11.4 µM].
`O=C(O)C[O][Sb][O]CC(=O)O` was tested, and the activity, negative = inhibition was -7.83% [at 2.29 µM].
For `c1ccc2sc(C3(N4CCCCC4)CCCCC3)cc2c1`, the AC50 was “inactive”.
With `CC[C@H](C)C(=O)O[C@@H]1[C@H](O)[C@@H]2[C@H](CN3C[C@@H](C)CC[C@@H]3[C@@]2(C)O)[C@@H]2C[C@@]34O[C@@]5(O)[C@@H](OC(=O)[C@](C)(O)CC)CC[C@@]3(C)[C@H]5[C@H](OC(C)=O)[C@@H](OC(C)=O)[C@H]4[C@]12O` the AC50 was “inactive”.
For `O=C1CCCN1CC#CCN1CCCC1`, the AC50 was “inactive”.
`O=C(O)CNC(=O)[C@@H](CS)Cc1ccccc1` showed an activity, negative = inhibition of -4.85% [at 25.6 µM].
For `C[N+]1(C)[C@@H]2CC[C@H]1CC(OC(=O)[C@@H](CO)c1ccccc1)C2` (stereo partly specified), the AC50 was “inactive”.
Compound `C[C@H]1[C@H](NC(=O)/C(=N/OC(C)(C)C(=O)O)c2csc(N)n2)C(=O)N1S(=O)(=O)O` (stereo in doubt) has an activity, negative = inhibition of -4.29% [at 25.6 µM].
In the case of `CCCCn1c(O)c(C(CC)=Nc2ccc(OC)cc2OC)c(=O)[nH]c1=O`, the AC50 is reported as 12.6 µM (active).
With `C[C@H]1CC[C@]2(OC1)O[C@@H]1C[C@@H]3[C@@H]4CC[C@H]5C[C@@H](O)CC[C@]5(C)[C@@H]4CC(=O)[C@@]3(C)[C@H]1[C@@H]2C` the AC50 was “inactive”.
In the case of `Cc1cc(C)nc(NC2=NCCS2)n1`, the AC50 is reported as 12.6 µM (active).
For `NC[C@@H](CC(=O)O)c1ccc(Cl)cc1`, the AC50 was “inactive”.
For `CCC1=C(C[C@H]2NCCc3ccccc32)C[C@@H]2c3cc(OC)c(OC)cc3CCN2C1`, the activity, negative = inhibition was -7.08% [at 11.4 µM].
With `COC(=O)C1=CCCN(C)C1` the AC50 was “inactive”.
In the case of `C[C@@]12CC[C@H](O)C[C@@H]1CC[C@H]1[C@H]2CC[C@@]2(C)[C@@H](C3=CC(=O)OC3)CC[C@]12O`, the AC50 is reported as “inactive”.
With `C/C(=N\OC(=O)NC(C)C)c1sc(-c2ccccc2)nc1C` the AC50 was 2 µM (active).
For `CNC[C@H](O)c1ccc(O)c(OC)c1`, the AC50 was “inactive”.
Compound `CCN1C[C@]2(COC)CC[C@H](O)[C@@]34[C@@H]5C[C@H]6[C@@H](OC)[C@H]5[C@](O)(C[C@@H]6OC)[C@@](O)([C@@H](OC)[C@H]23)[C@@H]14` has an activity, negative = inhibition of 0.799% [at 25.6 µM].
In the case of `N[C@@H]1CCc2cc(O)c(O)cc2C1`, the AC50 is reported as “inactive”.
For `C[C@@H]1O[C@H](O[C@@H]2CC[C@@]3(C=O)[C@H]4CC[C@@]5(C)[C@@H](C6=CC(=O)OC6)CC[C@@]5(O)[C@@H]4CC[C@]3(O)C2)C[C@H](O)[C@@H]1O`, the activity, negative = inhibition was -3.45% [at 25.6 µM].
`NC[C@H](O)c1ccc(O)cc1` was tested, and the AC50 was “inactive”.
`C(#CCN1CCCC1)CN1CCCC1` gave an activity, negative = inhibition of 1.87% [at 25.6 µM].
For `C[C@@H]1C(=O)O[C@@H]2C[C@]34[C@H]5C[C@@H](C(C)(C)C)[C@@]36[C@@H](OC(=O)[C@@H]6O)O[C@@]4(C(=O)O5)[C@@]12O`, the AC50 was “inactive”.
With `CC(C)CCC1(CCN)C(=O)NC(=O)NC1=O` the activity, negative = inhibition was -13.1% [at 11.4 µM].
`COc1ccc(C(=O)OC2C[C@H]3CC[C@@H](C2)N3C)cc1OC` (stereo partly specified) showed an activity, negative = inhibition of -6.56% [at 25.6 µM].
In the case of `CCS(=O)(=O)Nc1cccc(C(=C2CCCCC2)c2cnc[nH]2)c1`, the AC50 is reported as 0.316 µM (active).
In the case of `COc1ccc2c(c[n+](C)c3c4cc5c(cc4ccc23)OCO5)c1OC`, the AC50 is reported as 10 µM (active).
With `C[N+]1(C)CCO[C@](O)(c2ccc(-c3ccc([C@]4(O)C[N+](C)(C)CCO4)cc3)cc2)C1` the AC50 was “inactive”.
In the case of `N=C(N)SCc1ccc(Cl)c2ccccc12` (tested in a mixture with another compound), the AC50 is reported as 251 nM (active) and 158 nM (active).
For `C=C1C(O)(c2ccccc2)C2CC[N+]1(C)CC2` (stereo unspecified), the AC50 was “inactive”.
For `CN(C)[C@@H]1C(=O)C(C(N)=O)=C(O)[C@]2(O)C(=O)C3=C(O)c4c(O)cccc4[C@@](C)(O)[C@H]3[C@H](O)[C@@H]12`, the AC50 was “inactive”.
